Sampled rows, rich in hits. Any-hit rate of the full collection: about 19%.
DT40 TDP1 CPT: growth inhibition of DT40 Tdp1-/-;hTDP1 cells with camptothecin (screen for TDP1 inhibitors). Potency, µM (series often up to 46.2 µM), for inactives: at the top dose activity change, negative = growth inhibition, actives largely listed as inhibitors. actives 12% (n = 420,000). chicken DT40 Tdp1-/-;hTDP1 cells + 20 nM CPT, ATP luminescence, 48 h. AID 686979; also: potency is read from the fitted curve at half-maximal effect; % is scaled to controls: 0 for no effect and ±100 for the full control effect; nearly all actives have a fitted effect of over 55% in size
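Chicken DT40 Tdp1-/- cells stably complemented with human TDP1 were seeded at 400 cells/well in medium containing 20 nM camptothecin, exposed to pin-transferred compounds, and grown at 37 °C for at least 48 hr. Viability was read as ATP luminescence.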
TGFb inhibitor: TGF-b pathway inhibition | actives 1.2% (n = 410,000) | HepG2 CAGA-GFP TGF-b/SMAD3 reporter, GFP fluorescence, 18 h; TGF-beta stimulated, 500 pg/mL final | Potency, µM (highest dose often 46.1 µM), without a hit: top-dose activity, negative = inhibition, usual class: inhibitors | AID 588855; also: potency is read from the fitted curve at half-maximal effect; % is scaled to controls: 0 for no effect and ±100 for the full control effect; nearly all actives have a fitted effect of over 65% in size
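First, reporter cells (HEPG2 CAGA-GFP) rested 2 h at 37 degrees C. Next, compounds were pinned in and TGF-beta added to 500 pg/mL final. After 18 h, GFP was imaged per cell and summed per well.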
IL1B secr inh: blocks inflammasome-driven IL-1 beta release; THP-1 LPS/ATP IL-1B secretion, AlphaLISA, 16 h; hits give low values; actives 4.7% (n = 360,000); activity change, % at 57.5 µM; in the data active = activity change below about -50%; inconclusive = mostly about -30% to -49%; also: % is scaled to controls: 0 for no effect and ±100 for the full control effect
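THP-1 cells pretreated 1 hr with compounds (up to 57.5 uM final), then stimulated with LPS (250 ng/mL final) plus ATP (1.25 mM final); secreted IL-1B measured by AlphaLISA after 16 hr, decreased signal indicating inhibition.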
DT40 TDP1 no CPT: qHTS for Inhibitors of human tyrosyl-DNA phosphodiesterase 1 (TDP1): qHTS in cells in absence of CPT; actives 15% (n = 420,000); DT40 Tdp1-/- hTDP1 cells, no CPT, ATP luminescence, 48 h; Potency, µM (top dose mostly 46.2 µM), without a hit: top-dose activity change, negative = growth inhibition, most hits filed as inhibitors; AID 686978, 2013; also: potency is read from the fitted curve at half-maximal effect; % is scaled to controls: 0 for no effect and ±100 for the full control effect; nearly all actives have a fitted effect of over 55% in size
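DT40 Tdp1-/-;hTDP1 cells, no CPT (DMSO vehicle only), 400 cells/well; compounds pin-transferred; ≥48 hr, 37 °C; CellTiter-Glo 30 min RT dark, luminescence read.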
ASM inhibitor: inhibitors of human secretory acid sphingomyelinase; P17405; placental ASM, HMU-PC fluorogenic substrate, 60 min; Potency, µM (doses to about 57.5 µM), inactives show top-dose activity change, negative = inhibition, hits mostly inhibitors; actives 0.006% (n = 340,000); AID 504937; also: potency is read from the fitted curve at half-maximal effect
Target sequence (P17405 47-631 limits assumed): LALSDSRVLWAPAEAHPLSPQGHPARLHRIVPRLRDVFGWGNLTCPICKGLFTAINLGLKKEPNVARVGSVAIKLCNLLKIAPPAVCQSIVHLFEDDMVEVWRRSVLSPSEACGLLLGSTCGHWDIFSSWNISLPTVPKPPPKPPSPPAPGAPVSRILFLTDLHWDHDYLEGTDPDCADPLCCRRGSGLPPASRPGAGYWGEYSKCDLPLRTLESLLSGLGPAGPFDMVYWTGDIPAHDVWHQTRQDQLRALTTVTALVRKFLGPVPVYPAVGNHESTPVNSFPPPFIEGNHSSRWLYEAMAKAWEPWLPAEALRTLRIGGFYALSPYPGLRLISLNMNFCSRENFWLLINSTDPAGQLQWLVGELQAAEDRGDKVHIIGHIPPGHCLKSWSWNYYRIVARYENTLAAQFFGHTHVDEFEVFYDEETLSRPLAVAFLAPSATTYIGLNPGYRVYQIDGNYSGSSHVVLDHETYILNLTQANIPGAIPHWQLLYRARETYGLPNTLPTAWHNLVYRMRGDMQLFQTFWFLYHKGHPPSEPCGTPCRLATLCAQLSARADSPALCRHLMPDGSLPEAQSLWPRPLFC
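Steps: dispense placental human ASM, pin compound, wait 10 min at room temperature, add HMU-PC0 substrate at 9 uM final, incubate 60 min at 37 °C, add stop solution raising pH to 10, read fluorescence.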
HepG2 tox: HepG2 cytotoxicity, counter-screen for TGF-b inhibitors; HepG2 CAGA-GFP viability, ATP luminescence, 18 h; Potency, µM (titrated, usually from 46.1 µM), for the others: top-dose activity change, negative = cytotoxicity, actives largely listed as cytotoxic; actives 0.76% (n = 410,000); also: potency is read from the fitted curve at half-maximal effect
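CellTiter-Glo luminescence gave cytotoxicity after 18 hours at 37 degrees C. The cells were HepG2 CAGA-GFP in 1% FBS DMEM, stimulated with 500 pg/mL TGF-beta after compound addition. %Activity was normalised to no-cell wells (complete cell-killing) and DMSO (no toxicity), and curves were fitted and classified.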
* hit, by the source's call; i = inactive; ? = inconclusive; . = no result given; ! = a repeat was not active. Unless noted, calls follow the shape of the dose curve; as a rule, active = well fitted curve in the direction sought with a large enough effect; inconclusive = small, poorly fitted or top-dose-only effect, or another doubt; inactive = no such curve, though single readings can be large; an effect the other way counts as inactive or inconclusive.

SMILES	DT40 TDP1 CPT	TGFb inhibitor	IL1B secr inh	DT40 TDP1 no CPT	ASM inhibitor	HepG2 tox
O=Nc1ccc(O)c2ncccc12	0.581µM*	?	-98.2*	0.92µM*	-1.3%	-96.4%
COc1ccc(C(NC(=O)C2CCN(CCc3ccccc3)CC2)c2ccccn2)cc1 (stereo not drawn)	-4.4%	10.5%	-0.1	-5.6%	.	5.3%
CCN(CC)C(=O)c1[nH]cnc1C(=O)N[C@@H](Cc1ccccc1)C(=O)OC(C)(C)C	?	?	28.1	?	3.0%	-39.3%
COc1cc(-c2cc(C(=O)Nc3ccc(S(=O)(=O)NCc4ccco4)cc3)c3ccccc3n2)cc(OC)c1OC	4.61µM*	3.7%	-13.7	2.91µM*	1.5%	-0.1%
COc1cc(-c2cc(C(=O)Nc3ccc(N4CCOCC4)cc3)c3ccccc3n2)cc(OC)c1OC	2.59µM*	15.5%	84.3	1.84µM*	-13.9%	-1.1%
Cc1ccc(SCc2nc(-c3ccncc3)no2)cc1	5.8µM*	12.3%	-7.5	13µM*	1.9%	-6.6%
C#CCNC(=O)c1cc2c(Br)ccc(Br)c2nc1N	-1.8%	.	-0.3	-18.8%	.	.
Cn1cnnc1SCc1ccc(C(=O)N=Nc2c(O)n(C)c3ccccc23)cc1	?	-23.4%	-54.6*	?	-7.7%	-17.8%
CCOC(=O)C1=C(C)N=c2sc(=Cc3cc(Cl)c(OCC(=O)O)c(Cl)c3)c(=O)n2C1c1cccc(OC)c1 (stereo not drawn)	16.4µM*	-2.3%	-18.0	?	.	-26.2%
CC(C)(C)OC(=O)CN1c2cccc3cccc(c23)S1(=O)=O	-14.3%	0.0%	6.4	-1.7%	32.8%	-12.2%
CC1CN(C(=O)COC(=O)/C=C/c2ccccc2)CC(C)O1 (stereo not drawn)	-12.2%	-2.8%	-4.8	?	.	-28.2%
O=C(NC(c1ccc(Cl)cc1)c1cnccn1)C1CCN(Cc2ccc(Oc3ccccc3)cc2)CC1 (stereo not drawn)	14.6µM*	?	.	16.4µM*	.	-99.4%
C/C(=C\C(=O)c1ccc(Br)cc1)Nc1cccc(Cl)c1	-1.7%	-6.3%	17.8	-25.1%	0.8%	-39.1%
O=C(Nc1ncc([N+](=O)[O-])s1)c1cccs1	18.4µM*	?	8.9	10.3µM*	-6.8%	12.6µM*!
C/C(=N\NC(=S)NCc1ccccc1)c1ccc2ccccc2c1	6.51µM*	-4.0%	15.8	7.31µM*	.	-29.8%
COc1ccc(C(C(=O)NC(C)(C)C)n2c(-c3ccc(-c4ccccc4)cc3)nc3ccccc32)cc1 (stereo not drawn)	?	.	7.6	13µM*	.	.
NC(=O)c1ncn([C@@H]2O[C@H](CNCc3cc(Br)ccc3OCc3ccccc3)[C@@H](O)[C@H]2O)n1	-37.0%	2.1%	-8.8	?	-2.0%	-37.9%
O=C1NCC(=O)N2CCC[C@@H]12	19.7%	13.2%	0.2	-19.2%	-3.5%	-7.8%
COc1cccc(N2CCN(C(C)C(=O)NC34CC5CC(CC(C5)C3)C4)CC2)c1 (stereo not drawn)	?	-1.7%	-15.2	16.4µM*	-3.3%	-12.1%
O=S(=O)(NCCN1CCOCC1)c1ccc(Cl)c(Cl)c1	-7.0%	-5.7%	-7.3	-18.1%	-1.8%	-3.6%
COC[C@H]1CCCN1c1ccc2c(c1)O[C@@H](COCc1ccccc1)CN([C@H](C)c1ccccc1)S2(=O)=O	9.2µM*	.	-8.9	13µM*	.	.
COc1ccc(NC(=O)CSc2nc3ccccc3n2CC(=O)N(C)c2ccc(F)cc2)cc1	?	-1.3%	.	14.6µM*	.	-4.0%
COCCNC(=O)NC(=O)CN1CCCc2ccccc21	-11.8%	-5.7%	18.5	-7.9%	2.3%	-6.2%
CCc1c(C)sc2c1CCN(C(=O)Nc1ccccc1Cl)C2c1ccc(OC)cc1 (stereo not drawn)	?	-28.6%	.	14.6µM*	.	-30.6%
COC(=O)c1c(-c2cccs2)csc1NC(=O)c1ccc(Br)cc1	?	-7.5%	.	?	.	-2.0%
SMILES	DT40 TDP1 CPT	TGFb inhibitor	IL1B secr inh	DT40 TDP1 no CPT	ASM inhibitor	HepG2 tox
OCc1cn(-c2ccccc2)nc1-c1ccc2c(c1)OCCO2	?	0.2%	-22.6	23.1µM*	1.8%	-26.3%
CCOC(=O)N1CCN(Cc2nc3cc([N+](=O)[O-])ccc3n2C)CC1	-1.3%	5.2%	36.7	-17.8%	-4.9%	-1.2%
CCCC(CC)Sc1nc2c([nH]1)c(=S)n(C)c(=O)n2C (stereo not drawn)	3.66µM*	7.94µM*	35.2	3.66µM*	-11.5%	-0.6%
CCCN1CCC(=O)N([C@H](CSc2ccc(OC)cc2)c2ccccc2)CC1	?	-4.8%	11.6	16.4µM*	11.7%	-15.0%
CNC(=S)N=Nc1c(O)[nH]c2ccccc12	-6.8%	0.0%	9.8	-6.4%	-1.3%	-18.7%
C=CCC[C@H](Cc1ccc(F)cc1)C(=O)OC[C@H](Cc1c[nH]c2ccccc12)NC(=O)[C@@H](CC=C)CC(=O)N[C@@H](CO)Cc1ccccc1	5.8µM*	?	69.5	16.4µM*	-2.1%	12.6µM*
O=C(CCNC(=O)c1ccc([N+](=O)[O-])cc1)NCCc1ccccc1	?	3.8%	-57.3*	?	-3.2%	-14.6%
Cc1nn(-c2ccccc2)c(C)c1/C=N/n1cnnc1	21.3%	-15.6%	42.8	1.6%	3.1%	-22.8%
CCC(C)C(N)C(=O)N1CCCC1C(=O)NC(C(=O)O)C(C)CC (stereo not drawn)	0.2%	-10.4%	0.0	1.5%	0.6%	-2.3%
COc1ccc(S(=O)(=O)N(C)Cc2ccc3c(c2)OCCO3)cc1	-6.5%	-5.9%	-19.6	?	-2.5%	-17.2%
O=C(CN1CCC(C(=O)c2ccc3c(c2)OCCO3)CC1)Nc1ccccc1C(F)(F)F	?	-11.8%	-56.9*	?	-1.3%	-12.5%
O=C(Nc1ncc([N+](=O)[O-])s1)c1ccccc1Br	20.6µM*	?	24.6	18.4µM*	-1.8%	-30.6%
COCCNC(=O)c1cc2cc3ccc(OC)cc3nc2o1	-3.7%	-1.0%	-5.4	6.8%	421.9%	7.0%
Cc1ccc(-n2ncc(C(=O)NCCCN3CCc4ccccc4C3)c2C2CCN(C(=O)OC(C)(C)C)CC2)c(C)c1	20.6µM*	?	.	20.6µM*	.	-80.3%
CC(C)(C)OC(=O)N1CCN(c2ccc(NC(=O)c3ccco3)cc2)CC1	18.4µM*	30.1%	-1.9	16.4µM*	-2.8%	3.4%

From PubChem
